Source: PubChem
D2 PAM-1: potentiates the human D2 dopamine receptor allosterically | potentiation, % (no concentration beside the values) | DiscoveRx D2 beta-arrestin cells, luminescence, 90 min; 100% = 57 uM dopamine signal | P14416 | hit rate 0.23% among 360,000; in the data active = potentiation above about 50%; inconclusive = mostly about 30% to 49%
Target sequence (P14416 whole entry, looked up): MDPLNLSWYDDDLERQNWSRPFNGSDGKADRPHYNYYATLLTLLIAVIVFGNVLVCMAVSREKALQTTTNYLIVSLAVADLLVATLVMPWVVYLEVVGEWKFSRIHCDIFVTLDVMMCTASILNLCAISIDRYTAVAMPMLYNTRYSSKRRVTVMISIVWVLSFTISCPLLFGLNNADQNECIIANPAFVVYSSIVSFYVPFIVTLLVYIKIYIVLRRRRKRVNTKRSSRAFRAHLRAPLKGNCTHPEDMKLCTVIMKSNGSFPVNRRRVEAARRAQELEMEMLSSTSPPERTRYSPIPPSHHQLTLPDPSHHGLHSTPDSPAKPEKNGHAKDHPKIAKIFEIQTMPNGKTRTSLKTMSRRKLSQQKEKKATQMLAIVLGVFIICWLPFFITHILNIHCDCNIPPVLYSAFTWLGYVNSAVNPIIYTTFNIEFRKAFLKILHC
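PathHunter D2 cells, attached overnight at 37 deg C, received compound in DMSO plus dopamine at EC20 (50 nM final) for 90 min at 37 deg C. Beta-arrestin recruitment was read as luminescence after 1 h with detection reagent at ambient temperature.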
D2 ag-1: human D2 receptor agonism in beta-arrestin assay | hit rate 0.084% among 360,000 | AID 624465 | activation, % (no concentration beside the values) | P14416 | DiscoveRx PathHunter D2 beta-arrestin, luminescence, 90 min; 100% = 57 uM dopamine signal; in the data active = activation above about 40%; inconclusive = between about 15% and that limit
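DiscoveRx PathHunter D2 beta-arrestin cells (2,100/well) attached overnight, then compound-stimulated 90 min at 37 C in HBSS/10 mM HEPES/0.1% Tween-20 buffer; beta-galactosidase complementation read by luminescence after 1 h at ambient temperature. Dopamine 57 uM final (EC100) as control.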
D2 ag-2: activates the human D2 dopamine receptor. HEK293 T-REx D2 cells, calcium flux agonist mode. activation, % at 2 µM. AID 485358. hit rate 0.53% among 340,000. P14416;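 active = activation over 3 SD above normal in the single-dose calcium agonist read, cut at about 30% in these data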; also: 0% is about no effect
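HEK293 Trex D2 cells, tetracycline-induced, o/n 30 C 5% CO2; no-wash Ca dye, RT 30–90 min; 10-cycle baseline, 23 nl cpd added, kinetic Ca read 180 s; agonist hits = positive Ca response.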
D2 antag: antagonizes the human D2 dopamine receptor | P14416 | inhibition, % at 10 µM | hit rate 2% among 340,000 | AID 485344 | HEK293 TREx D2 cells, calcium flux, dopamine EC80; in the data active = inhibition above about 30%; inactive = below that, where a call was filed; also: 0% is about no effect
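In this primary screen, negative modulation is detected by tracking calcium flux after an EC80 dopamine challenge in inducible HEK293 T-REx D2 cells preexposed to test compound for 180 s.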
D2 PAM-2: positive allosteric modulators of human D2 dopamine receptor. potentiation, % at 10 µM. hit rate 0.34% among 340,000. HEK293 T-REx D2, calcium flux, EC20 dopamine potentiation. P14416;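 active = potentiation over 3 SD above the plate norm, cut at about 30% in these data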; also: 0% is about no effect
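Tetracycline-induced HEK293 T-REx cells force-coupled to calcium signalling expressed D2; compounds were pin-added after a 10 s baseline, read kinetically 180 s, then an EC20 dopamine challenge followed with a further 180 s calcium read.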
An asterisk follows results filed as active; ? = inconclusive; nt = no result shown; ! = not active in a repeat. Rows were chosen to be rich in hits. Some 2.4% of all compounds tested hit in one or more screens of this group.

SMILES | D2 PAM-1 | D2 ag-1 | D2 ag-2 | D2 antag | D2 PAM-2
O=C(c1ccc2c(c1)N(Cc1c(F)cccc1Cl)C(=O)c1ccccc1S2)N1CCC2(CC1)OCCO2 | nt | nt | 0 | nt | -1
COc1ccc2c(c1)CC1(CN2C)C(=O)NC(=O)N(CCc2ccccc2)C1=O (configuration not stated) | 12 | 2 | 0 | -32 | 7
O=C(CCCN1CCC(n2c(=O)[nH]c3ccccc32)CC1)c1ccc(F)cc1 | -27 | 1 | 0 | 77* | -14
CCC(C)NC(=O)CCC(=O)OC1O[C@H]2OC3(C)CC[C@H]4[C@H](C)CCC(C1C)C24OO3 (some centres not stated) | 24 | 57* | 0 | -31 | 7
COc1cccc(CN2CCN(c3ccc(F)cc3)CC2)c1OC | -28 | -1 | nt | nt | nt
COc1ccc(-n2c(/C=C\c3ccccc3F)nc3ccccc3c2=O)c(OC)c1 | nt | nt | nt | nt | 13
COc1ccccc1OCCCn1cc(C(=O)c2ccco2)c2ccccc21 | -6 | -4 | 2 | -10 | -1
CCCCC1(CCCC)C(=O)NC(=Nc2cccc(C)c2)NC1=O | -14 | -3 | 0 | -17 | 14
CCC(C)N1C(=O)NC(=O)C2(Cc3c(ccc4ccccc34)N(C)C2)C1=O (configuration not stated) | 77* | 8 | -1 | -27 | 10
CC(C)(C)NC(=O)C1CC2CCCCC2CN1 (configuration not stated) | 1 | -5 | 1 | 64* | 3
O=C(c1ccc2c(=O)n(Cc3ccc4c(c3)OCO4)c(=S)[nH]c2c1)N1CCC2(CC1)OCCO2 | -10 | -1 | 0 | 44* | 6
COc1ccc(Br)cc1C1SCC(=O)Nc2c1c(C)nn2-c1ccccc1C (configuration not stated) | nt | nt | nt | nt | -5
O=C(c1ccc(CS(=O)(=O)c2ccccc2)o1)N1CCC2(CC1)OCCO2 | -5 | -1 | -1 | -11 | 4
CCCN1CCc2cc(O)cc3c2[C@H]1Cc1ccc(O)c(O)c1-3 | 129* | 241* | nt | nt | nt
COc1ccc(-c2nc(CN3C(=O)CN=C(c4ccccc4)c4ccccc43)c(C)o2)cc1OC | nt | nt | -2 | nt | 1
CCC(C)C(NC(=O)CCCNC(=O)CCC(=O)OC1O[C@H]2OC3(C)CC[C@H]4[C@H](C)CCC(C1C)C24OO3)C(=O)O (some centres not stated) | nt | nt | 0 | 18 | 16
c1cc2n(c1)-c1c(ccc3c1OCO3)CNC2c1ccc2c(c1)OCO2 (configuration not stated) | -36 | -5 | 0 | 51* | 1
O=c1[nH]c2ccccc2c(=O)n1-c1ccc(Cl)c(Cl)c1 | nt | nt | 0 | nt | -5
CCCCc1ccc(NC(=O)c2cccn(Cc3ccc(Cl)cc3)c2=O)cc1 | nt | nt | nt | nt | -3
Fc1ccccc1CCNCc1cccc2ccccc12 | -35 | -4 | 0 | 31* | -33
O=C(c1ccco1)c1cn(Cc2ccc(Cl)cc2)c2ccccc12 | -1 | -3 | -1 | 31* | -12
COc1cccc(NC(=O)c2cccn(Cc3ccccc3C)c2=O)c1 | nt | nt | 1 | nt | 2
COc1ccc(OC)c(NC(=O)Cn2cc(C(=O)c3ccccc3F)c3ccccc32)c1 | nt | nt | 0 | nt | -6
Cc1nn(CC(C)C)c(Cl)c1C(=O)NC1CCCC1 | -8 | -2 | nt | nt | nt
O=c1c2ccccc2nc(/C=C/c2ccccc2O)n1-c1ccc(Br)cc1 | nt | nt | 0 | nt | 2
SMILES | D2 PAM-1 | D2 ag-1 | D2 ag-2 | D2 antag | D2 PAM-2
CCc1ccc(OCC(=O)N2CCN(CCc3ccncc3)CC2)cc1 | nt | nt | nt | nt | 19
COCc1ccc(CN2CCCC(C(=O)c3sccc3C)C2)o1 (configuration not stated) | -19 | -1 | 1 | 38* | -25
C/C=C(\C)C(=O)OC1C(C)=C2C(C1OC(=O)CCCCC)C(C)(OC(C)=O)CC(OC(=O)CCC)C1(O)C2OC(=O)C1(C)O (configuration not stated) | nt | nt | 66* | 36* | -12
COc1ccc(F)cc1C(=O)C1CCCN(Cc2ccc(O)cc2)C1 (configuration not stated) | -14 | -3 | 0 | 72* | -22
COc1ccccc1CN1CCN(Cc2ccc(Cl)cc2)CC1 | -23 | -1 | 1 | 76* | -24
COc1ccc(C)cc1NC(=O)c1cccn(Cc2cccc([N+](=O)[O-])c2)c1=O | nt | nt | nt | nt | -10
NCCc1c[nH]c2ccc(C(N)=O)cc12 | -1 | -6 | 3 | 11 | -8
CN1CCN(c2cc([N+](=O)[O-])ccc2Cl)CC1 | -9 | -4 | 1 | 69* | -33
COc1ccc(C2CN(C)CC2C(=O)c2ccc(F)cc2)cc1Cl (configuration not stated) | -13 | 0 | 0 | 69* | -35
Cc1ccc(O)c(CN2CCN(c3ccccc3)CC2)c1 | -43 | -3 | 5 | 38* | -23
C1=C(c2c[nH]c3ccccc23)CCN(Cc2ccccc2)C1 | 6 | -19 | 0 | 70* | -21
O=c1[nH]c2ccccc2n1C1CCN(C(CCc2ccccc2)c2nnnn2-c2ccc3c(c2)OCCO3)CC1 (configuration not stated) | 58* | 11 | nt | nt | nt
COc1ccc(CC(=O)Nc2ccc(C#N)c(Cl)c2)cc1S(=O)(=O)N1CCOCC1 | 6 | 1 | -1 | 8 | 1
COc1ccccc1N1CCN(Cc2cnc(-c3ccccc3)[nH]2)CC1 | -21 | -3 | 0 | 57* | -13
CN1CCN(c2ccc([N+](=O)[O-])c(NCc3ccco3)c2)CC1 | -43 | -2 | -1 | 53* | -18
Fc1ccc(C(OCCN2CCCC2)c2ccc(Br)cc2)cc1 (configuration not stated) | -16 | 0 | 4 | 47* | -23
CN(C)c1ccc(NC(=O)c2sc3nc4c(cc3c2N)N2CCC4CC2)cc1 | nt | nt | 0 | nt | 5
CCn1c(O)c(C=Nc2ccc(N3CCOCC3)cc2)c(=O)n(CC)c1=S | 12 | 0 | 35* | 14 | -2
CSc1ccccc1C(=O)C1CCCN(Cc2ccn[nH]2)C1 (configuration not stated) | -3 | -1 | 22 | 48* | -20
COc1ccc(C[C@@H]2c3cc(O)c(OC)cc3CCN2C)cc1O | -26 | -1 | 0 | 52* | -18
COc1ccc(CN2CCN(Cc3ccccc3OC)CC2)cc1 | -22 | -3 | 0 | -5 | 1
CN(C)P1(N(C)C)=Nc2c(c(N)nn2C)C(c2ccccc2)=N1 | 1 | 1 | -2 | 31* | -4
COc1cc(/C=C/c2nc3ccccc3c(=O)n2-c2ccc(Br)c(C)c2)ccc1O | nt | nt | 0 | nt | nt
Cc1cc(-n2c(/C=C/c3ccc(Br)s3)nc3ccccc3c2=O)ccc1Br | nt | nt | nt | nt | -13
O=c1[nH]c2ccccc2n1C1CCN(C(CCc2ccccc2)c2nnnn2Cc2ccccc2)CC1 (configuration not stated) | 52* | 13 | nt | nt | nt
Cc1ccc(-n2nc(C)c3c2NC(=O)CSC3c2ccc(O)cc2)cc1Cl (configuration not stated) | nt | nt | -2 | nt | 8
